Source: PubChem BioAssay (NCI)
Compounds without any hit were thinned out: in the full panel of roughly 83,000, 20% have a hit.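 In brief: 96-well plates, 48 h treatment, single concentration, percent growth endpoint.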 A number with no mark means an inactive call. Active and inactive are the calls of the source. The calls were made as follows: active = growth percent below 10; inactive = the rest.

Test system: MDA-MB-468 breast
Assay: NCI-60 one-dose screen, 48 h (100 = growth as untreated, 0 = no growth, -100 = all killed)
Details: 10 µM unless noted

O=C(Nc1ccc(Cl)cc1)Nc1ccc(Cl)c(C(F)(F)F)c1
growth: 10.3%

CCOC(=O)C(CC)n1c(=O)c2cc(OC)c(OC)cc2c2cnc3[nH]ccc3c21 (configuration not stated)
growth: 84.2%

C=C(C)[C@@H]1CC[C@]2(C(=O)NC3CCCCC3)CC[C@]3(C)[C@H](CC[C@@H]4[C@@]5(C)CC[C@H](N)C(C)(C)[C@@H]5CC[C@]43C)[C@@H]12
growth: 103%

CCCCCn1sc(=O)n(Cc2ccc(CNC(=O)OCc3ccc4cccc(O)c4n3)cc2)c1=O
growth: -48.1% (active)

Cc1ccc2cccc(OC(=O)Nc3cccc(C(F)(F)F)c3)c2n1
growth: 75.4%

Nc1cc(N)ncn1
growth: 101%

O=c1[nH]c(=O)n(C2C[C@H](O)[C@@H](CO)O2)cc1C(F)(F)F (some centres not stated)
growth: 117%

N#Cc1c(-c2cccs2)cc(-c2cccnc2)[nH]c1=O
growth: 101%

Cc1c(C(N)=O)sc2c1c(=O)n(Cc1ccccc1)c1nnc(-c3ccc(Br)cc3)n21
growth: 29.8%

CCCCc1oc2ccccc2c1C(=O)c1ccc(O)cc1
growth: 78.4%

Fc1ccc(-c2nnc(/C=C/c3cn(-c4ccccc4)nc3-c3ccccc3)o2)cc1
growth: 103%

Cc1ccc(-c2nc3ccccn3c2/C=C2/C(=O)Nc3cc(Cl)ccc32)cc1
growth: 67%

O=C1/C(=C/c2ccc(Cl)cc2)COc2ccc(O)cc21
growth: 85.1%

Cc1cccc(NC2=C(Cl)C(=O)c3nc(C)ccc3C2=O)c1
growth: -81.1% (active)

Cn1cc(-c2csc(-c3ccc(Cl)cc3)n2)c2cccnc21
growth: -69.1% [100 µM] (active)

COc1ccc(-c2nc3ccc(-c4nnc(SCC(=O)Nc5ccc(C(C)=O)cc5)o4)cc3[nH]2)cc1
growth: 109%

O=C1Nc2ccc(Br)cc2/C1=N/c1nc(-c2ccccc2)cs1
growth: 99.8%

CCCCN(CCCC)CCCOC(=O)c1ccc(N)cc1
growth: 47.5%

O=C(COc1ccc(-c2nc3ccccc3[nH]2)cc1)N=Nc1c(O)[nH]c2ccc(Cl)cc12
growth: 89.7%

Cc1ccc(S(=O)(=O)NC(CCC(=O)Nc2ccc(Cl)cc2)C(=O)Nc2ccc(Cl)cc2)cc1 (configuration not stated)
growth: 29%

O=C1NC(=O)C(c2ccc(Cl)cc2Cl)N1 (configuration not stated)
growth: 106%

C#Cc1cccc(Nc2nc(Cl)nc3cc(NC(=O)CCl)ccc23)c1
growth: -71% (active)

Cc1nc2sc(C(=O)Nc3cccc4ccccc34)c(N)c2cc1C(O)c1ccccc1 (configuration not stated)
growth: 18.1%

CCOC(=O)/C=C1/SC(=Nc2ccc(C#N)cc2)N(Cc2ccco2)C1=O
growth: 27.5%

C=CCc1cc(C(C)=O)cc(OC)c1O
growth: 90.6%

COC(=O)Nc1nc2ccc(C(=O)c3ccccc3N(C)C3COC3)cc2[nH]1
growth: 23.8%

Cc1nc(Sc2nc3ccc([N+](=O)[O-])cc3s2)sc1C
growth: 6.67% (active)

CCOC(=O)c1c2c(n3ccc(NC(=O)OC(C)(C)C)cc13)C(=O)c1ncccc1C2=O
growth: -29% (active)

CCCCN(CCCC)CCCn1c(=O)c2sc3ncccc3c2n2nnc(-c3ccccc3)c12
growth: 109%

O=C(Nc1ccccc1N1CCCC1=O)c1oc2ccc(F)cc2c1-c1cnn(-c2ccccc2)c1
growth: 51.1% [50 µM]

S=C1NC2(c3ccccc3)CCC(=S)N2c2ccccc21 (configuration not stated)
growth: 112%

O=C1/C(=C/c2ccc(O)cc2)Oc2ccc(Cl)cc21
growth: 131%

COc1ccc(-c2coc3c(CO)c(O)ccc3c2=O)cc1
growth: 82.9%

Cc1ccc2nc(NC(=O)CSc3nc(-c4ccccc4)c(C#N)c4nnnn34)sc2c1
growth: 107%

COc1cc(NCCC2CCCCN2)c2ncccc2c1OC (configuration not stated)
growth: 73.8%

OCC1OC(n2cnc3c(Cl)ncnc32)CC1O (configuration not stated)
growth: 91.9%

CC(C)(C)OC(=O)CN1CCc2c(sc3ncnc(N/N=C/c4ccccc4Br)c23)C1
growth: 88.5%

CNC(=O)c1cc(Oc2ccc3nc(NC(=O)Nc4ccc(F)cc4F)sc3c2)ccn1
growth: 51.2%

Nc1nnc(C(=O)c2cnc3n(c2=O)CCCCC3)s1
growth: 90.4%

Cn1cc(-c2csc(-c3cn(C)c4ccc(Br)cc34)n2)c2cnccc21
growth: -68.4% (active)

O=C(Cn1c2ccccc2c2ccncc21)N/N=C/c1c[nH]c2ccccc12
growth: 43.4%

Cc1cc(-c2nc3ccccc3s2)ccc1NC(=O)COc1ccc(Cl)cc1
growth: -39% (active)
